An excerpt weighted towards active compounds, which were near 3.2% of everything screened.
APOBEC3A inh: inhibitors of human APOBEC3A DNA deaminase | recombinant A3A, FAM/TAMRA ssDNA deamination fluorescence | hit rate 0.41% among 330,000 | AID 493011 | inhibition, % at 20 µM;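 active = at least 40% inhibition at 20 µM here, with at most 30% in a related deaminase screen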
Target sequence (P31941 whole entry, looked up): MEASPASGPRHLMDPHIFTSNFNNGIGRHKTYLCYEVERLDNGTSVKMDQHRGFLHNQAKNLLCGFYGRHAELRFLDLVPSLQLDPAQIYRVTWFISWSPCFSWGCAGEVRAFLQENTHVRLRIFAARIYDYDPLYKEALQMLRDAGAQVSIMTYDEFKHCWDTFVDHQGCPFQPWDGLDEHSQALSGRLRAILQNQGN
AHR act: activators of human aryl hydrocarbon receptor; activation, % at 5 µM; AHR-responsive luciferase reporter cells, luminescence; hit rate 2.5% among 320,000; AID 2796; P35869; in the data active = activation above about 47%
A3G deaminase: APOBEC3G (human) deaminase inhibition; hit rate 0.28% among 330,000; Q9HC16; inhibition, % at 20 µM; recombinant A3G, ssDNA deamination FAM/TAMRA fluorescence; AID 493012;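 active = inhibition of at least 40% at 20 µM, with no more than 30% in the related APOBEC3A deaminase screen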
Target sequence (Q9HC16 whole entry, looked up): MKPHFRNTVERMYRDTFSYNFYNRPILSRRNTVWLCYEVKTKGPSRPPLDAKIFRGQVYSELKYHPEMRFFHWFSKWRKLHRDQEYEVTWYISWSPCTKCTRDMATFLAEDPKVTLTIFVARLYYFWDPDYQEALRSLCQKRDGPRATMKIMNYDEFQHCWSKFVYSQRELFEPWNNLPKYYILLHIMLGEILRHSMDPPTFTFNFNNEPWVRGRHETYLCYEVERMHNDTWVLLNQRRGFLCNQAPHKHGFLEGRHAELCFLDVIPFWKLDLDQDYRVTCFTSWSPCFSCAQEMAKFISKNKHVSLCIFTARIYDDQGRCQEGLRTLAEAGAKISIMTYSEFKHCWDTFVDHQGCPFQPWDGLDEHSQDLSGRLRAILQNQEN
NTR1 ag: activates human neurotensin receptor 1 | P30989 | NTR1-U2OS beta-arrestin-GFP spot imaging, agonist mode | activation, % at 20 µM | hit rate 0.17% among 330,000 | AID 493036;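 active = activation at or above 40% of the spot to cytoplasm intensity ratio, with at least 20 cells analyzed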
AHR act confirm: confirmation of human aryl hydrocarbon receptor activators; shares compounds with AHR act; human cells, AHR-responsive luciferase reporter, luminescence; activation, % at 9 µM; hit rate 87% among 2,300; AID 2845; in the data active = activation above about 49%;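 note: HepG2 hepatoma cells carrying a DRE-driven firefly luciferase reporter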
PXR counter: activates human PXR in AHR activator counter-screen; shares compounds with AHR act; cell-based PXR reporter, luciferase luminescence; activation, % at 11.6 µM; hit rate 88% among 2,300; in the data active = activation above about 11%;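 note: human hepatoma DPX-2 cells expressing full-length human PXR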
Each line names hits and unclear results; the compound was inactive in the other large screens (follow-up assays come after a bar, where shown).

C=CCc1c(C)nc(-c2ccccc2)nc1Nc1ccccc1O	AHR act 121.4 | AHR act confirm 88.0 | PXR counter 133.6
CCCn1nc(NC(=O)c2ccccn2)c2cc3cc(C)ccc3nc21	none
Oc1ccccc1Nc1nc(-c2ccccc2O)nc2ccccc12	none (no result: AHR act)
O=C(Nc1ccc(F)cc1F)Nc1sccc1-c1nc2ccccc2s1	none
NN=C(c1cccc([N+](=O)[O-])c1)c1cccc([N+](=O)[O-])c1	none
Cc1ccc(Nc2nc(-c3ccc(C)cc3)c(CC(=O)O)s2)cc1	AHR act 85 | AHR act confirm inactive | PXR counter inactive
Cc1ccc(-c2nnc(SCC(=O)Nc3cccnc3Cl)n2N)cc1	none
COc1ccccc1-c1noc(-c2cccs2)n1	AHR act 86 | AHR act confirm 144 | PXR counter 17
O=C(N/N=C\c1ccc2c(c1)OCO2)c1cncc(Br)c1	AHR act 104.4 | AHR act confirm 80.4 | PXR counter 10.3
Cc1nc(N)sc1-c1csc(Nc2ccccc2)n1	AHR act 81 | AHR act confirm 147 | PXR counter 20
Nn1c(SCCOc2ccc(Cl)cc2)nnc1-c1cccnc1	AHR act 91 | AHR act confirm 125 | PXR counter 22
CC1Cc2ccccc2N1C(=O)COc1ccc2c(c1)OCO2 (configuration not stated)	AHR act 84 | AHR act confirm 95 | PXR counter 66
Clc1ccc(-c2cc3ccccc3[nH]2)cc1	AHR act 91 | AHR act confirm inactive | PXR counter inactive
COc1ccc(N=Nc2nc3cc(Br)c(Br)cc3n2C)c(OC)c1	AHR act 83 (no result: APOBEC3A inh, A3G deaminase, NTR1 ag) | AHR act confirm 57 | PXR counter 18
Cc1ccc(OCCCCn2ccnc2)c(Cl)c1	none
Cc1cnc(C(=O)OCC(=O)Nc2cc(-c3ccccc3)nn2-c2ccccc2)cn1	none
CC(=O)NC12CC3CC(C1)CC(C(=O)NCc1ccc(C)cc1)(C3)C2	none
Cc1nsc(Nc2ccc([N+](=O)[O-])cc2)c1C#N	none
O=C(CN(C(=O)CCC(=O)Nc1ccccn1)C1CCCC1)NCc1ccc(F)cc1	none
CC(=O)N1N=C2/C(=C/c3ccccc3)CCCC2C1c1ccccc1 (configuration not stated)	AHR act 100 | AHR act confirm 87 | PXR counter 101
O=C(/C(=C(\[O-])c1ccccc1)[n+]1ccc2ccccc2c1)c1ccccc1	none (no result: APOBEC3A inh, A3G deaminase, NTR1 ag)
C=C(C)CNC(=S)N/N=C\c1ccc2c(c1)OCO2	AHR act 81.8 | AHR act confirm 64.2 | PXR counter 67.4
CC(=O)[C@H]1[C@H]([C@H](O)[C@H](O)CO)O[C@](O)(C(=O)O)C[C@@H]1O	none
CCOCCc1nnc(NC(=O)c2ccc(OC)c(OC)c2)s1	AHR act 115.0 | AHR act confirm 81.4
Clc1ccc(C2=NN=C3COc4ccccc4N3C2)cc1	AHR act 87.8 | AHR act confirm 117.7 | PXR counter 23.9
O=C1C[C@@H](c2ccc(O[C@@H]3O[C@H](CO)[C@@H](O)[C@H](O)[C@H]3O)cc2)Oc2cc(O)ccc21	none
O=C(N/N=C/c1ccsc1)c1c[nH]c2ccccc12	AHR act 127.8 | AHR act confirm 114.8 | PXR counter 21.9
COc1cc(OC)cc(-c2sc3ccc(OC)cc3c2C#CC(C)(C)O)c1	none
COc1cccc(/C=C/C(=O)NNC(=O)c2cc(C)oc2C)c1	none
N/C(=N\c1nc2ccccc2o1)NC(=O)c1ccccc1Br	AHR act 95 | AHR act confirm inactive | PXR counter 28
O=[N+]([O-])c1cccc2ccc(/C=C/c3cccc(Br)c3)nc12	AHR act 175 | AHR act confirm 121 | PXR counter 25
O=[N+]([O-])c1cccc(/C([O-])=C(/C(=S)Nc2ccccc2)[n+]2ccccc2)c1	AHR act 82.5 | AHR act confirm inactive | PXR counter 159.0
Cc1ccc(C(=O)O)cc1NC(=S)NCCc1ccccc1	none
CC1=CCC2C(=O)N(c3ccc(C)c(Br)c3)C(=O)C2C1 (configuration not stated)	AHR act 90 | AHR act confirm inactive | PXR counter 87
Cc1ccc2c(c1)c1nnc(SCC(=O)NC3CC3)nc1n2C	AHR act 79 | AHR act confirm 100 | PXR counter 19
Cc1cccc(-n2cc(-c3ccccc3)[nH]c2=S)c1	none
COc1cc2c(cc1NC(=O)c1cccc(S(=O)(=O)N(C)C)c1)oc1ccccc12	AHR act 79 | AHR act confirm 65 | PXR counter 42
CCOc1ccc2c(c1)c(N=O)c(O)n2C	AHR act 94 | AHR act confirm 62 | PXR counter 10
Cc1ccc(C(=O)N=c2sccn2C)cc1C	AHR act 193.7 | AHR act confirm 136.0 | PXR counter 41.3
C/C(=N\NC(=S)Nc1ccc(F)cc1)c1ccc2c(c1)OCCO2	AHR act 137 | AHR act confirm 84 | PXR counter 14
COc1cc2c(cc1NC(=O)c1cc(-c3ccncc3)nc3ccccc13)oc1ccccc12	AHR act 83 | AHR act confirm 71 | PXR counter 13
O=C(c1cc(-c2ccc(Cl)cc2)on1)N1CCOCC1	none
CSCCC(NC(=O)c1ccc([N+](=O)[O-])cc1Cl)C(=O)OC(C)C(=O)NCc1ccco1 (configuration not stated)	none
Nc1nc2ccccc2n1/N=C/c1cccnc1	none
COc1ccc(NC(=O)c2sc3nc(C)cc(C)c3c2N)cc1	none
CCOC(=O)C1CCN(C(=O)C(C)c2ccc([N+](=O)[O-])cc2)CC1 (configuration not stated)	none
COc1ccc(CNS(=O)(=O)c2cn(C)c(=O)n(C)c2=O)cc1	none
CCOc1ccccc1NC(=O)c1ccoc1C	AHR act 81 | AHR act confirm 89 | PXR counter 13
CCC(C(=O)NCc1ccncc1)c1ccccc1 (configuration not stated)	none
CCOc1ccc(-n2c(SCC(=O)Nc3ccc(CC)cc3)nc3n[nH]c(C)c3c2=N)cc1	none
Cc1cc(C)n2cnnc2n1	none
O=c1c2c(-c3cccs3)csc2ncn1-c1ccc(Br)cc1	AHR act 65
Cc1cccn2cc(-c3ccc(S(=O)(=O)N4CCCCC4)cc3)nc12	none
O=C(CCC(=O)NNC(=O)c1ccccc1[N+](=O)[O-])NCc1ccccc1	none
CCCCCCN1CC(C(=O)OCC)C(=O)C1=O (configuration not stated)	none
COc1ccc(/C=N/Nc2nncc3ccccc23)cc1	AHR act 48
COc1ccccc1-c1nnc(SC(C)C(=O)O)n1-c1ccccc1 (configuration not stated)	none
CCN(CC)S(=O)(=O)c1cc(C(=O)N=c2sccn2C)ccc1OC	AHR act 99.6 | AHR act confirm 87.4 | PXR counter 125.4
COc1cc(/C=C2\NC(=S)N(C)C2=O)ccc1OCc1cccc(F)c1	none
COc1cccc(C2=NC(C)(C)NC(c3ccccc3O)C2)c1 (configuration not stated)	AHR act 82 | AHR act confirm inactive | PXR counter 52

Assay outcomes (PubChem)
